Source: PubChem BioAssay
TLR4-MyD88 inh: inhibitors of human TLR4-MyD88 binding | O00206 | Cell-based TLR4-MyD88 binding inhibition assay | inhibition, % at 10 µM | hit rate 0.06% among 16,000 | AID 811; in the data active = inhibition above about 45%
Target sequence (O00206 whole entry, looked up): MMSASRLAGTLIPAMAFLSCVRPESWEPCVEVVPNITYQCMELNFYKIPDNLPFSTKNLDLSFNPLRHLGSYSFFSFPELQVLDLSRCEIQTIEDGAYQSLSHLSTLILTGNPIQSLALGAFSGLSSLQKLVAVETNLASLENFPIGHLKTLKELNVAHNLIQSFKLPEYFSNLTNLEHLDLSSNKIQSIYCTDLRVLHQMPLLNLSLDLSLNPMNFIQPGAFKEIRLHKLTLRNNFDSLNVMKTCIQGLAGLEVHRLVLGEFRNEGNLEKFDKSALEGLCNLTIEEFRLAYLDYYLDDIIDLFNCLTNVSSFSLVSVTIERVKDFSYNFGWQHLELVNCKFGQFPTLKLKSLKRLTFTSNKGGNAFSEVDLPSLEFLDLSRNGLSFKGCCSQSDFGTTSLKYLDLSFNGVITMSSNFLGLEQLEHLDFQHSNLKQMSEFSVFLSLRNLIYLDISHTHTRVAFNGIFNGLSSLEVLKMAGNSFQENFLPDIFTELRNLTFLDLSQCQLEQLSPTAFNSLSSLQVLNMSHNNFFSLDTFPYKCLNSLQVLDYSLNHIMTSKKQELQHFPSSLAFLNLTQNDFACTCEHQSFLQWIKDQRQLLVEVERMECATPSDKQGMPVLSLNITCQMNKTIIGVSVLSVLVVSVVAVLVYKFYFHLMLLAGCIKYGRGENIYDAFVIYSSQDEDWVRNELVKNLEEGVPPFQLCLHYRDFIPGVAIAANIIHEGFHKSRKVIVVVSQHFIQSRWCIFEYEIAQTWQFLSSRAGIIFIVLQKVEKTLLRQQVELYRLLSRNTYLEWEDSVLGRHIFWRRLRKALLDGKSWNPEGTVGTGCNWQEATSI
S1P1 ag: S1P1 (human) receptor agonism | P21453 | S1P1 agonist cell-based reporter assay | activation, % at 4.5 µM | hit rate 1.5% among 16,000 | AID 1044; in the data active = activation above about 80%
OPRK1 antag MB: antagonists of human kappa opioid receptor OPRK1, Maybridge library. P41145. OPRK1 cells, antagonist mode, fluorescence readout. hit rate 0.4% among 16,000. inhibition, % at 9 µM. AID 652031; in the data active = inhibition above about 50%
Numbers without * were called inactive; . = no result given. An excerpt weighted towards active compounds, which were near 2% of everything screened.

SMILES	TLR4-MyD88 inh	S1P1 ag	OPRK1 antag MB
O=[N+]([O-])c1ccccc1SCc1csc2ccccc12	-8.9	98.0*	-19.9
Cc1onc(-c2ccccc2)c1CNC(=O)c1cnc2ccccc2n1	8.4	-4.4	-0.5
O=C(Nc1ccc(F)cc1F)c1ccc(-c2ccc(Cl)cc2)s1	4.8	-15.6	15.9
Cc1onc(-c2ccccc2)c1N1C(=O)CCN(Cc2ccccc2)C1=O	-5.7	1.9	-14.5
O=C(Cc1nn[nH]n1)Nc1ccc(F)c(Cl)c1	2.9	-5.1	-19.2
CCOC(=O)c1cnn(-c2nc(-c3ccccc3)cs2)c1C(F)(F)F	-12.4	82.3*	5.6
O=[N+]([O-])c1cc(C2SCCS2)ccc1SC1CCCCC1	-3.7	85.9*	-22.1
Cc1cc(C(=O)Nc2nc3ccc(Cl)cc3s2)nn1C	9.9	102.5*	1.1
CC(C)(C)c1cc(C(=O)NNC(=S)Nc2ccccc2)n(Cc2ccc(Cl)cc2Cl)n1	-1.6	101.0*	-3.1
CC(=O)/C(=C\N(C)C)SCc1ccccc1C	1.7	96.6*	-5.8
C/C(=N\N(C)C)c1cc(Cl)cc(Cl)c1O	-9.9	-72.0	7.0
COc1ccc(/C=C2\CC/C(=C\c3ccc(OC)c(OC)c3)C2=O)cc1OC	-4.4	2.2	7.3
CN(C)S(=O)(=O)Oc1ccc(-c2noc(C3CCC3)n2)cc1	0.1	17.0	9.4
CSc1ccc(/C=C/c2onc(C)c2[N+](=O)[O-])s1	18.6	40.3	106.0*
Cc1oc(-c2ccc(Cl)cc2)cc1-c1ccn[nH]1	-4.7	7.8	27.1
Clc1ccc(COc2ccc(-c3noc(C4CC4)n3)cc2)cc1	0.3	100.6*	0.3
Cc1cccc(C)c1NC(=O)C(C)Oc1ccc(Cl)cc1Cl (centres undefined)	-6.8	-3.9	-8.2
Cc1cc(C(F)(F)F)cc(NNS(=O)(=O)c2ccc(Cl)cc2Cl)n1	-1.7	1.4	-1.4
COc1ccc(CCNC(=O)c2ccccc2)cc1OC	-0.9	-7.3	2.3
Cc1nc(C(F)(F)F)c(C(=O)O/N=C(\N)c2cccc(C(F)(F)F)c2)s1	0.6	99.0*	-5.2
COc1ccccc1C1CCN(c2ccc(CO)cc2[N+](=O)[O-])CC1	-6.0	92.3*	-9.7
CN1NC(c2ccccc2)/C(=N\OC(=O)Nc2ccccc2)SC1=S (centres undefined)	6.3	-14.2	11.2
N#C/C(=N\Nc1cccc(C(F)(F)F)c1)S(=O)(=O)c1ccsc1	-8.4	97.0*	-2.4
O=C(Nc1ccccc1Oc1ccc(Cl)cc1Cl)c1cccs1	-5.1	-3.7	-0.1
COC(=O)c1cc(NC(=O)c2c(Cl)cccc2Cl)ccc1N1CCOCC1	-6.5	-11.2	10.2
SMILES	TLR4-MyD88 inh	S1P1 ag	OPRK1 antag MB
Cc1ccc(Nc2ccnc3cc(Cl)ccc23)cc1F	-5.0	-9.9	35.8
COc1ccc(N2C(=O)C=CC2=O)cc1OC	2.6	22.9	24.2
CC1(C)OC(=O)C(Cc2ccc([N+](=O)[O-])cc2)C(=O)O1	-2.1	5.1	21.9
CC(C)(C)CN/C(C#N)=C(\N)C#N	12.7	106.1*	2.7
S=c1[nH]c2cccnc2s1	0.1	2.0	13.5
O=C1CNC(=S)N1Cc1cccs1	12.9	97.7*	10.6
CCOC(=O)c1cn[nH]c1C(F)(F)F	17.5	4.4	1.6
O=C(NOc1ccc([N+](=O)[O-])cc1[N+](=O)[O-])c1cccs1	10.3	-5.9	-2.9
CN(CCOC(=O)c1ccc([N+](=O)[O-])cc1)c1ncc(C(F)(F)F)cc1Cl	-7.5	-9.0	-10.4
COc1ccc(OC)c(/C=C(\C#N)C(N)=O)c1	11.9	92.4*	-9.1
N/C(=N\OC(=O)c1cccc(C(F)(F)F)c1)C1CSCCS1 (centres undefined)	-0.5	-0.8	-7.4
O=C(Nc1ccc(C2=NCCO2)cc1)c1ccc(C(F)(F)F)cc1	-19.5	14.9	41.2
CCOC(=O)C(=CNc1ccccc1-c1nnc(-c2ccc(Cl)cc2)o1)C(=O)OCC	-2.7	-16.8	-32.8
CNC(=O)Nc1cc(C)nn1C(C)(C)C	0.6	-7.7	2.7
COC(=O)c1ccc(/N=C/N(C)C)o1	5.5	-0.2	-84.3
COc1cc(N2CCCC2)c([N+](=O)[O-])cc1[N+](=O)[O-]	-2.0	5.7	5.7
Cc1ccc(C)n1-c1cccc([N+](=O)[O-])c1	1.2	-1.0	-7.6
CSc1nnc(-c2sc3nc(C)cc(C)c3c2N)n1Cc1ccccc1	-5.0	5.4	-15.4
COC(=O)c1cccc2c1-c1ccccc1C2=O	-6.3	-18.6	-22.8
COc1cccc(C=NC2CCN(Cc3ccccc3)CC2)c1OC	11.7	-5.2	23.3
C/C(=N\Nc1ccccc1)c1cc(Cl)cc(Cl)c1O	-21.9	14.5	-3.4
CSc1n[nH]c(NC(=O)c2ccsc2)c1-c1ccc([N+](=O)[O-])cc1	-18.6	-12.4	-7.9
CCOC(=O)c1cnn(C(=O)c2cnn(-c3ccc([N+](=O)[O-])cc3)c2C(F)(F)F)c1C(F)(F)F	11.7	52.3	7.5
Cc1nnsc1C(=O)Nc1ccc(-n2nc(C(F)(F)F)cc2-c2cccs2)cc1	-1.0	24.1	-2.8
N#Cc1cccc(C(=O)Cc2cccc(Cl)c2)c1	5.1	-1.1	5.2
SMILES	TLR4-MyD88 inh	S1P1 ag	OPRK1 antag MB
CN(C)c1ccc(/C=C/c2cc[n+](Cc3ccc(F)cc3)cc2)cc1	50.7*	28.2	1.6
O=C(Nc1ccc(F)c(Cl)c1)c1cc(Br)ccc1O	-15.3	109.4*	69.6*
CCC(C#N)(c1ccccc1)c1ccc([N+](=O)[O-])cc1 (centres undefined)	2.6	17.6	-2.2
Cc1nc(C(=O)NCC(=O)c2cccc(Cl)c2)c(C(F)(F)F)o1	-2.0	91.6*	-8.1
CCOC(=O)C1CCN(C(=O)c2cc([N+](=O)[O-])ccc2Oc2ccc(OC)cc2)CC1	-10.7	18.4	-15.3
Cc1cc(N=Cc2cccnc2)no1	7.8	-8.5	2.3
CCOC(=O)c1nnn2c1nc(Sc1nc3ccccc3[nH]1)c1ccccc12	2.9	6.6	-9.4
CC1(C)CC(=O)c2c(C#N)sc(C#N)c2C1	-0.8	-1.8	-2.1
COC(=O)c1sc2ccccc2c1Cl	13.5	107.5*	1.8
Nc1ccccc1C(=O)NCCc1ccccn1	8.2	-1.0	6.3
C=CCNC(=S)NNC(=O)c1oc2nc(-c3ccc(Cl)cc3)cc(-c3ccccc3)c2c1N	-5.8	-6.3	66.2*
O=S(=O)(Nc1cc(C(F)(F)F)cc(C(F)(F)F)c1)c1cccc2nsnc12	2.7	88.8*	17.1
O=C(NNC(=O)Nc1ccc(OC(F)(F)F)cc1)Nc1ccc(OC(F)(F)F)cc1	8.6	-12.2	8.0
O=C(O)CSCC(=O)Nc1ccc(F)cc1	9.6	10.3	11.9
O=C(c1cc(C(F)(F)F)cc(C(F)(F)F)c1)N1CCc2cc([N+](=O)[O-])ccc21	-9.2	18.1	-4.3
O=[N+]([O-])/C=C/c1c2ccccc2cc2ccccc12	-20.2	23.6	72.0*
FC(F)(F)Oc1ccc(-c2noc(-c3ccno3)n2)cc1	-1.4	90.9*	3.1
Oc1c(Cl)cc(Cl)cc1C1Nc2cc(Cl)c(C(F)(F)F)cc2N1 (centres undefined)	-10.1	106.2*	57.4*
